Compounds with a hit are over-represented: about 4.8% of the library has one in this group of screens.
ATXN2 expr inh: ATXN2 expression inhibition; Potency, µM (titrated, usually from 57 µM), without a hit: at the highest dose activity change, negative = inhibition, actives largely listed as inhibitors; HEK-293 ATXN2-luciferase reporter, luminescence, 24 h; hit rate 0.72% among 360,000; AID 1745845; note: potency is the fitted concentration of half-maximal effect; % is set by controls: 0 for no effect and ±100 for the full control effect; nearly all actives have a fitted effect of over 55% in size
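ATXN2-luciferase reporter cells (luciferase flanked by upstream and downstream ATXN2 gene portions) were treated 24 h at 37 °C with compounds at up to 57 uM. SteadyGlo luminescence gave expression; GF-AFC fluorescence gave viability.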
ATXN viability: reduces viability in counter-screen for ATXN expression inhibitors; S2 cells (HEK-293 line with an ATXN2-luciferase reporter) viability, CellTiter-Fluor protease fluorescence, 24 h; Potency, µM (series often up to 56.7 µM), usual class: cytotoxic; hit rate 0.49% among 400,000; note: potency is the fitted concentration of half-maximal effect; nearly all actives have a fitted effect of over 40% in size
USP1-UAF1 inh: blocks the human USP1/UAF1 deubiquitinase complex. O94782. recombinant USP1/UAF1, Ub-Rhodamine cleavage fluorescence. Potency, µM (doses to about 57.1 µM), for the others: top-dose activity change, negative = inhibition, usual class: inhibitors. hit rate 0.23% among 390,000. AID 743255; note: potency is the fitted concentration of half-maximal effect; % is set by controls: 0 for no effect and ±100 for the full control effect; nearly all actives have a fitted effect of over 60% in size
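In this screen, compounds sit with the deubiquitinase complex (1nM) for 15 min at room temperature before Ub-Rho is added at 150nM final. Fluorescence rise is then followed for 6 reads every 60 seconds.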
USP2a block: blocks human ubiquitin-specific protease USP2a; Potency, µM (titrated, usually from 38.3 µM), inactives show top-dose activity change, negative = inhibition, most hits filed as inhibitors; hit rate 0.01% among 330,000; USP2 core, Ub-CHOP2 coupled fluorogenic reporter, 485/531; O75604;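 note: potency is the fitted concentration of half-maximal effect; plate controls were DMSO wells for no effect and full inhibition by NEM control for full effect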
Target sequence (O75604 whole entry, looked up): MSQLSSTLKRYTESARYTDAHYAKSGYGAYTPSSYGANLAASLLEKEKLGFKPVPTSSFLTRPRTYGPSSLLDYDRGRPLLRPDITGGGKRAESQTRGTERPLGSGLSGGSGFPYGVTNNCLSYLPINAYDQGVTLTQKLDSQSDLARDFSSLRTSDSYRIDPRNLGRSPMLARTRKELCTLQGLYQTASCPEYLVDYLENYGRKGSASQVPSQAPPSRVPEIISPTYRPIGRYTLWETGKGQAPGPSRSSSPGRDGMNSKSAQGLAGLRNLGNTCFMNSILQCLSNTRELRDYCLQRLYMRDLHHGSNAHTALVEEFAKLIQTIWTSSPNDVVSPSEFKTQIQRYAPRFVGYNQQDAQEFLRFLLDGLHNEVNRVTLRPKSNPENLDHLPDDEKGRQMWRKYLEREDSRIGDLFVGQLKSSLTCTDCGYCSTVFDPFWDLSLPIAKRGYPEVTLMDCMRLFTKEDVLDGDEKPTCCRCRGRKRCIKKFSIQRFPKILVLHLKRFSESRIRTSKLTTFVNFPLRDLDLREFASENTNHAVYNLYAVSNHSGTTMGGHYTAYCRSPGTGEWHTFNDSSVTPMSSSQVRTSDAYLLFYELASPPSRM
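USP2 core (10nM final) preincubated 30min RT with compound in 20mM Tris-HCl pH 8.0, 2mM CaCl2, 2mM beta-mercaptoethanol, 0.05% CHAPS; 25nM Ub-CHOP2 plus 25nM reporter substrate added, fluorescence (Ex485/Em531) read after 60min.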
IL1B secr inh: inhibitors of inflammasome signaling (IL-1 beta secretion). activity change, % at 57.5 µM. THP-1 LPS/ATP IL-1B secretion, AlphaLISA, 16 h; hits give low values. hit rate 4.7% among 360,000. AID 743279; in the data active = activity change below about -50%; inconclusive = mostly about -30% to -49%; note: % is set by controls: 0 for no effect and ±100 for the full control effect
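Secreted IL-1B measured by AlphaLISA bead assay after 16 h compound exposure of THP-1 cells; compounds (final up to 57.5 uM) added 1 h before LPS (250 ng/mL) and ATP (1.25 mM) stimulation; lower signal means less secretion.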
Numbers without * were called inactive; i = inactive; u = inconclusive; x = no result given; [ ] = another dose, or the depositor's remark. Unless noted, calls come from the whole dose curve; as a rule, active = well fitted curve in the direction sought with a large enough effect; inconclusive = small, poorly fitted or top-dose-only effect, or another doubt; inactive = no such curve, though single readings can be large; an effect the other way counts as inactive or inconclusive.

SMILES	ATXN2 expr inh	ATXN viability	USP1-UAF1 inh	USP2a block	IL1B secr inh
CCOc1cc(C(C(=O)NCC2CCCO2)N(C(=O)Cn2nnc3ccccc32)c2ccc(C(C)=O)cc2)ccc1O (stereo not drawn)	5.3%	i	-8.4%	0.9%	-1.6
Cc1ccc(S(=O)(=O)Nc2ccc(C(OC(=O)c3ccccc3[N+](=O)[O-])(C(F)(F)F)C(F)(F)F)cc2)cc1	-3.1%	i	-1.8%	-24.4%	-88.1*
COc1ccc(C=CC(=O)c2ccc([N+](=O)[O-])cc2)cc1	-17.7%	i	-19.2%	x	0.3
CCc1ccc(OCc2ccccc2C(=O)Nc2ccc3nc(C)cc(N)c3c2)cc1	17.2µM*	x	x	x	x
C#CCOCCOCCOCCNc1nc(N2CCN(C(=O)C(Cc3cc4ccccc4[nH]3)n3cc(C(N)Cc4ccc(O)cc4)nn3)CC2)nc(N2CCN(C(=O)C(Cc3cc4ccccc4[nH]3)n3cc(C(N)Cc4ccc(O)cc4)nn3)CC2)n1 (stereo not drawn)	u	31.6µM*	-23.4%	-0.7%	7.4
O=C(Nc1cccc(Cl)c1)N(CCN1CCOCC1)Cc1cccc(Cl)c1	u	u	14.9%	-2.4%	-76.5*
CN(Cc1ccccc1)C(=O)c1cccc(NC(=O)Cc2cccc(NC(=O)C3CCN(C(=O)C4CCC4)CC3)c2)c1	2.5%	i	-38.1%	x	-21.4
COc1ccc2c(-c3ccccc3)cc(SCC(=O)NC(N)=O)nc2c1	x	u	-18.9%	0.4%	17.4
C=CC[C@@H](CC(=O)N(CCO)Cc1ccccc1)C(=O)N[C@H](C)COC(=O)[C@@H](CC=C)Cc1ccc(F)cc1	-25.3%	i	-6.2%	-3.3%	-1.9
CCOC(=O)c1[nH]c(=S)n(-c2ccccc2)c1C(=O)OCC	x	i	-1.6%	x	6.3
Cn1ncc2c(Nc3cccc(Cl)c3)nc(Nc3cccc(Cl)c3)nc21	u	i	-18.3%	-8.7%	-81.1*
Cc1cc(=O)[nH]c(SCC(=O)NC(c2ccccc2)c2ccccc2)n1	-18.9%	i	-1.0%	2.8%	29.6
NNC(=O)c1cc2sccc2s1	-19.8%	u	-4.3%	-1.1%	25.8
Cc1ccc(N(Cc2cccs2)C(=O)c2ccco2)cc1	x	x	1.5%	x	x
Cc1ccc(OCC(=O)N(C)CC(=O)Nc2ccc(F)c(F)c2F)cc1	0.7%	i	-3.5%	1.5%	-64.8*
COC(=O)c1cc(NS(=O)(=O)c2ccc(NC(C)=O)cc2)ccc1Cl	6.6%	i	-9.9%	0.5%	-73.6*
COc1ccc2c(c1)CCc1cnc(-n3ncc(C(=O)NCc4cc(C)no4)c3C3CC3)nc1-2	x	i	x	x	x
CCOC(=O)C1Nc2ccccc2C2C(O)C(O)CC12 (stereo not drawn)	-33.6%	u	u	x	26.7
Cc1cccc(NC(=S)N/N=C/C(C)c2ccccc2)c1C (stereo not drawn)	7.2%	i	-1.1%	-0.2%	-103.3*
OCC1(Cc2ccccc2)CCN(Cc2ccc(C(F)(F)F)cc2)CC1	-37.8%	i	-21.3%	-1.1%	-50.9*
COc1ccc(CN(Cc2cc3ccc(C)cc3[nH]c2=O)Cc2nnnn2C2CCCC2)cc1	-11.2%	u	-33.7%	-8.4%	-57.9*
COc1ccccc1/C=N/Nc1nncc2ccccc12	60.0%[11.3 µM]	i	-8.4%	2.1%	-3.2
O=C(O)/C=C/C(=O)Nc1ccccc1-c1ccccc1NC(=O)/C=C/C(=O)O	-18.9%	i	-3.6%	4.5%	-0.9
O=C(NCCN1CCOCC1)C1CCN(c2ncnc3c2sc2cccc(F)c23)CC1	-8.8%	i	-1.6%	1.4%	6.1
CNCc1cc(Br)c(OCC(=O)Nc2ccccc2OC)c(OC)c1	-31.0%	u	-16.5%	-1.1%	-61.8*
SMILES	ATXN2 expr inh	ATXN viability	USP1-UAF1 inh	USP2a block	IL1B secr inh
CCOc1ccc(NC(=O)OCCN2CCN(CCc3ccccc3)C(C)C2)cc1 (stereo not drawn)	-14.2%	u	-8.7%	x	-69.8*
CC(C)(C)c1ccc(-n2nc(C#N)c(Cl)cc2=O)cc1	u	x	u	-0.3%	-96.9*
CN1C(c2ccc(F)cc2)=CS/C1=C(\C#N)c1nnc2n1-c1ccccc1SC2	-24.2%	i	-2.2%	1.2%	-78.6*
O=C(NCc1ccccc1)c1cc(C2CCCN(S(=O)(=O)c3cccs3)C2)on1 (stereo not drawn)	-8.1%	i	x	x	-58.7*
O=C(N/N=C/c1ccccc1O)c1cccc(C(F)(F)F)c1	3.16µM*	u	-13.4%	0.6%	71.3
COc1ccc(NC(=O)CCC(=O)c2cccs2)cc1Cl	-3.2%	i	-22.0%	-8.3%	1.8
NC(Cc1ccc(Cl)cc1)c1csc(Nc2nccc(C(F)(F)F)n2)n1 (stereo not drawn)	u	i	x	x	-56.0*
O=C(NCCn1cc(SCc2ccc(F)cc2)c2ccccc21)c1c(F)cccc1F	0.0%	u	u	-5.0%	-60.9*
CN(C)C(=O)COc1ccc(C(=O)/C=C/c2cccnc2)cc1	-1.0%	u	-16.7%	0.0%	-101.0*
COc1ccccc1N(CC(O)COc1ccccc1)S(=O)(=O)c1ccccc1 (stereo not drawn)	-0.5%	i	-17.6%	3.1%	-0.4
CCc1cc(Cn2nc(-c3ccccc3)cc2C(=O)NCc2cccc(Br)c2)on1	-21.7%	u	u	3.2%	-52.5*
CC1CCCCN1C(=O)c1cccc(NC2=C(Cl)C(=O)N(Cc3ccccc3)C2=O)c1 (stereo not drawn)	x	i	-18.6%	-7.2%	-88.1*
COc1cccc(-c2nc(SCC(=O)NC3CCCC3)c(-c3ccccc3)[nH]2)c1	x	x	-9.1%	x	x
CC(=O)Nc1nc2[nH]ccc2c(=O)[nH]1	x	i	-18.4%	x	-7.5
N=c1n(CC(=O)c2ccc([N+](=O)[O-])cc2)c2ccccc2n1Cc1ccc(Cl)cc1	-38.4%	u	-15.7%	2.6%	-27.9
O=S(=O)(CCSc1nc2ccccc2s1)c1nc2ccccc2s1	u	15.8µM*	-10.7%	3.9%	-100.0*
CC(=O)N1CCN=C1SCc1ccc(C)cc1	7.6%	i	u	1.1%	-11.5
COc1cccc(C(=O)NCC(=O)N2CCN(c3ccc(C(F)(F)F)cn3)CC2)c1	u	i	-13.3%	-1.3%	19.9
Cn1c(SCc2c(F)cccc2Cl)nc2c(c1=O)SCC2	-28.9%	i	-4.6%	-0.8%	-58.6*
Fc1ccc(Nc2c(-c3ccco3)nc3ccccn23)cc1	-8.8%	i	-16.2%	3.4%	-63.8*
Cc1ccc(N(C(=O)c2snc(C(N)=O)c2N)C(C(=O)NC2CCCC2)c2ccncc2)cc1 (stereo not drawn)	0.4%	i	-19.7%	3.3%	-14.7
COc1ccc(-n2cc(CN3CCCC3)c(-c3cccc(F)c3)n2)cc1	-28.0%	i	-19.3%	-1.2%	-76.8*
CCC(CC)C(=O)Nc1ccc2nc(SCC(=O)N3CCc4ccccc43)sc2c1	-12.4%	i	-28.3%	x	x
COc1ccc(NC(=O)CS(=O)CC(=O)Nc2ccc(NC(C)=O)cc2)cc1 (stereo not drawn)	-9.0%	i	1.5%	1.1%	-16.3

Screening results deposited in PubChem BioAssay by National Center for Advancing Translational Sciences (NCATS).
